Measurements reported in PubChem BioAssay.
Activity calls are given as the source filed them.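 Rule for the calls, unless noted: active = inhibition at or above 50% at 10 µM; inactive = inhibition below 50%.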

Legend:
[1] = inhibitors of TNFa-induced NFkB p65 translocation, primary screen, imaging, HUVEC, MLSMR starter and 10KST1 sets (AID 438;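 active = inhibition above 20% together with a positive visual image hit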;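 note: compound added about 3h40 before a 20 min TNFalpha stimulation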;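 for inhibition: signal is the nuclear over cytoplasmic p65 intensity ratio per well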); conditions: HUVEC TNFa-induced p65 nuclear translocation; cell count: measured here: nuclei count (cytotoxicity indicator), at 2.08 µM; inhibition: at 2 µM, stronger effect = higher value, 0% TNFa-plus-vehicle, 100% no-TNFa wells
[2] = reduction of polyQ htt aggregates in cells – imaging, exon1htt(103Q)mCFP cells, high-content imaging, primary screen (AID 483;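 active = visual image review flags a hit and inhibition of aggregation exceeds 20%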;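 note: compound exposure lasted 3 days before fixation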;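 for nuclei count: percent of the per-plate median nuclei count of sample wells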); conditions: exon1htt(103Q)mCFP cell line, aggregate imaging, at 2 µM; inhibition of aggregation: stronger effect = higher value; nuclei count: measured here: cell count, toxicity
[3] = endothelial E-selectin expression blockers – imaging, HUVEC, immunofluorescence, MLSMR starter and 10KST1 sets, primary screen (AID 487;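 active = visually confirmed hit in the image check and inhibition above 20%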;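 for inhibition: signal is fraction of cell area covered by stained E-selectin grains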;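 for nuclei count: 100% = median nuclei count of all wells on the same plate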); conditions: HUVEC TNFalpha-induced E-selectin immunofluorescence imaging, at 2 µM; inhibition: stronger effect = higher value; nuclei count: measured here: cell number, toxicity
[4] = molecular target: Voltage-gated potassium channel subunit beta-2 (Rattus norvegicus) (UniProt P62483); assay: inhibitors of rat Kvbeta2 reductase activity – biochemical, NADPH fluorescence, primary screen (AID 622;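 active = fluorescence slope higher than the sample average by over 3 SD, cut at about -0.22 in these data, passing the limit was not always enough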;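 note: slope of raw intensity against log time taken from 70 to 1610 s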); conditions: recombinant KvBeta, 4-cyanobenzaldehyde reduction, at 10 µM, stronger effect = higher value
[5] = molecular target: Voltage-gated potassium channel subunit beta-2 (Rattus norvegicus) (UniProt P62483); assay: enhancers of rat Kvbeta2 NADPH turnover – biochemical, NADPH fluorescence, primary screen (AID 623;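 active = NADPH fluorescence slope more negative than the mean of all samples by about 3 SD, 99.7% confidence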;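 note: fluorescence intensity change per second fitted from 20 to 320 s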); conditions: Recombinant KvBeta, NADPH fluorescence decrease slope, 10 min; at 10 µM; stronger effect = lower value
[6] = molecular target: Alpha-2C adrenergic receptor (Homo sapiens) (UniProt P18825); assay: compounds altering alpha2C-coupled GIRK flux – cell-based, HEK293 alpha2C/GIRK1/2, thallium flux, primary screen (AID 624;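 active = fluorescence slope after compound addition differing from the mean of all screened samples at 99.7% confidence, in either direction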;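 note: slope of fluorescence ratio to pre-addition baseline per second over 15 to 24 s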); conditions: thallium flux BTC fluorescence, at 10 µM, actives lie on both sides
[7] = blockers of RIG-like receptor reporter activation – cell-based, Sendai virus stimulus, luciferase, 10K MLSCN set, TLR/RLR signaling modifier project, primary screen (AID 602276); conditions: HEK293 RL24 IRF3 luciferase reporter, at 10 µM, stronger effect = higher value;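 note: firefly luciferase from ISG56 promoter only with Renilla not read in this screen; 0% = Sendai virus plus DMSO and 100% = medium plus DMSO without virus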
[8] = TLR3 IRF3 reporter activation blockers – cell-based, poly I:C stimulus, luciferase, 10K MLSCN set, primary screen (AID 602277;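 active = inhibition of the reporter signal at or above 50%; inactive = inhibition below 50%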); conditions: HEK293-TLR3 RL24 IRF3 luciferase reporter, at 10 µM, stronger effect = higher value

Chain of Alpha-2C adrenergic receptor (Homo sapiens) (P18825 whole entry, looked up): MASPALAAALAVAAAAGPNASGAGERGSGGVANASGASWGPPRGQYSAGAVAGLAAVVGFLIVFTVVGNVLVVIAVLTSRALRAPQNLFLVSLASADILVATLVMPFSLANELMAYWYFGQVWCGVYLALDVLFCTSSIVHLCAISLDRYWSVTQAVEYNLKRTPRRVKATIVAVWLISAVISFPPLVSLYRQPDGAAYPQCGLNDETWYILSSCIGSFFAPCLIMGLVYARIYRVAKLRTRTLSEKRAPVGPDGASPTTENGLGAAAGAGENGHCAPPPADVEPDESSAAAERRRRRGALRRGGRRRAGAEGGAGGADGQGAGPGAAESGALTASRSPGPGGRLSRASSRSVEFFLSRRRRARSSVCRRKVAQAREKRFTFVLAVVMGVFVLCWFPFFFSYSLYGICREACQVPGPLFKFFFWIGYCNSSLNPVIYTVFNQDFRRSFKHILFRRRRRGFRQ
Chain of Voltage-gated potassium channel subunit beta-2 (Rattus norvegicus) (P62483 whole entry, looked up): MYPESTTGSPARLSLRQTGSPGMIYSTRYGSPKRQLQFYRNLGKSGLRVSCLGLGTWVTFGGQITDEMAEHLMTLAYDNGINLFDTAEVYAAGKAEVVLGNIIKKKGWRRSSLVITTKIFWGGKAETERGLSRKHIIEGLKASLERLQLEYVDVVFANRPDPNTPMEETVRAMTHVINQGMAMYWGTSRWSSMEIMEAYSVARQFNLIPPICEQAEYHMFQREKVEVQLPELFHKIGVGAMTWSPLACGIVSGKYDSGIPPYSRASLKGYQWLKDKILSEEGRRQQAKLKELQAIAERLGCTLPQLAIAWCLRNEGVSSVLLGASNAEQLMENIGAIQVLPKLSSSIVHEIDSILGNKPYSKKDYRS

Row | SMILES | cell count [1] | inhibition [1] | inhibition of aggregation [2] | nuclei count [2] | inhibition [3] | nuclei count [3] | fluorescence slope [4] | NADPH fluorescence slope [5] | slope [6] | inhibition [7] | inhibition [8]
1 | CCOC(=O)c1ccc2[nH]c3c(c2c1)CN(C)CC3 | 686 | -1.3% (inactive) | 28.7% (inactive) | 73.1% | -29.4% (inactive) | 114% | -0.543 (inactive) | -5.6e-05 (inactive) | 0.00602 (inactive) | 5.79% (inactive) | 21.3% (inactive)
2 | CCC1Oc2ccc(C)cc2N(CC(=O)N(Cc2cccnc2)Cc2ccc(C)o2)C1=O (centres undefined) | 685 | -5.5% (inactive) | 13.1% (inactive) | 93.4% | -9.6% (inactive) | 103% | -0.599 (inactive) | -5e-05 (inactive) | 0.00383 (inactive) | 17.7% (inactive) | 24.3% (inactive)
3 | CC1CCCC(C)N1C(=O)COC(=O)c1ccc[nH]c1=O (centres undefined) | 476 | 0% (inactive) | 3.4% (inactive) | 98.4% | 25.2% (inactive) | 113% | -0.326 (inactive) | -7.3e-06 (inactive) | 0.00649 (inactive) | 16.7% (inactive) | 31.4% (inactive)
4 | O=c1c2ccccc2nc(SCc2cccc(F)c2)n1Cc1ccco1 | 361 | -3.4% (inactive) | 4.4% (inactive) | 87.4% | -37.1% (inactive) | 91.3% | -0.37 (inactive) | 2.5e-05 (inactive) | 0.0116 (inactive) | 9.34% (inactive) | 4.77% (inactive)
5 | Cc1cc(C)c2c(n1)nn1c(C3CC3)cc(C(F)(F)F)nc21 | 631 | -2% (inactive) | 1.3% (inactive) | 92.2% | -11.4% (inactive) | 123% | -0.315 (inactive) | 2.7e-06 (inactive) | 0.00594 (inactive) | 8.22% (inactive) | 17.3% (inactive)
6 | COc1ccccc1OCC(=O)N1CCN(c2ccccc2OC)CC1 | 471 | 3% (inactive) | 5.3% (inactive) | 108% | 35.1% (inactive) | 107% | -0.6 (inactive) | -1.5e-05 (inactive) | 0.00684 (inactive) | -19.3% (inactive) | -1.87% (inactive)
7 | CCC(C)(C(=O)NC1CCCCC1)N(Cc1ccco1)C(=O)c1cnccn1 (centres undefined) | 471 | 0.3% (inactive) | 16.1% (inactive) | 89.9% | -23.4% (inactive) | 110% | -0.376 (inactive) | -4.2e-05 (inactive) | 0.00684 (inactive) | 10.7% (inactive) | 27.6% (inactive)
8 | O=C(CSc1nnc(C2CC2)n1Cc1ccccc1)c1ccc(S(=O)(=O)N2CCOCC2)cc1 | 426 | 15.8% (inactive) | 1.1% (inactive) | 96.7% | -55.3% (inactive) | 112% | -0.412 (inactive) | -0.000138 (inactive) | 0.00543 (inactive) | 13.7% (inactive) | 24% (inactive)
9 | O=C(COc1cccc(Oc2ccccc2)c1)Nc1ncccn1 | 739 | 3.1% (inactive) | 12.8% (inactive) | 103% | -25.1% (inactive) | 111% | -0.609 (inactive) | -1.1e-05 (inactive) | 0.00604 (inactive) | 4.77% (inactive) | 4.74% (inactive)
10 | O=S1(=O)CC(N2CCOCC2)c2ccccc21 (centres undefined) | 644 | -0.2% (inactive) | 8.1% (inactive) | 95.1% | -26.3% (inactive) | 112% | -0.52 (inactive) | -1.6e-05 (inactive) | 0.00437 (inactive) | 7.8% (inactive) | 12.8% (inactive)
11 | CCOC(=O)NC1(NCc2ccccc2)Oc2ccccc2O1 | 606 | -12.3% (inactive) | 9.6% (inactive) | 95% | -140% (inactive) | 129% | -0.509 (inactive) | 9e-05 (inactive) | 0.00513 (inactive) | -5.13% (inactive) | -21.2% (inactive)
12 | CCOC(=O)C(CCc1nnc(N)s1)C(=O)OCC | 710 | -6.3% (inactive) | 3.1% (inactive) | 105% | -16.4% (inactive) | 98.7% | -0.474 (inactive) | 1.7e-06 (inactive) | 0.00419 (inactive) | 16.5% (inactive) | 11.9% (inactive)
13 | O=C(CCNS(=O)(=O)c1ccc(Cl)cc1)NCc1ccccn1 | 609 | -21.1% (inactive) | 5.7% (inactive) | 78.6% | 0.3% (inactive) | 101% | -0.318 (inactive) | 8.2e-06 (inactive) | 0.00312 (inactive) | 17.1% (inactive) | 21.6% (inactive)
14 | CC1NC(=O)NC1CCCCCC(=O)NCCc1ccccc1 (centres undefined) | 391 | 7.3% (inactive) | 7.5% (inactive) | 110% | -86.2% (inactive) | 113% | -0.441 (inactive) | -1.4e-05 (inactive) | 0.006 (inactive) | 5.75% (inactive) | 15.3% (inactive)
